Assay outcomes from PubChem.
aGlu spleen mod – qHTS Assay for Inhibitors and Activators of Human alpha-Glucosidase From Spleen Homogenate. Lysosomal alpha-glucosidase (Homo sapiens), P10253. human spleen homogenate, 4-MU-alpha-glucoside fluorescence. Potency, µM (series often up to 79.9 µM), for the others: at the top dose activity change, negative = inhibition, usual class: inhibitors. AID 2112, 2009. 240,000 compounds, 0.006% hits;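 also: potency is read from the fitted curve at half-maximal effect; 0% = enzyme with vehicle and -100% = no enzyme basal signal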
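AC50 values come from Hill-equation fits of concentration-response data, normalized to no-enzyme and full-activity controls. Enzyme source: 1 ug human spleen homogenate; 1 mM fluorogenic 4-MU glucoside, pH 5.0 citrate buffer, 37 C, 40 min.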
N370S GC mod – qHTS Assay for Inhibitors and Activators of N370S glucocerebrosidase as a Potential Chaperone Treatment of Gaucher Disease. Lysosomal acid glucosylceramidase (Homo sapiens), P04062. N370S GC spleen homogenate, 4MU-glucoside fluorescence. Potency, µM (top dose mostly 59.4 µM), for the others: top-dose activity change, negative = inhibition, usual class: inhibitors. 330,000 compounds, 0.092% hits. AID 2101, 2009;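 also: potency is read from the fitted curve at half-maximal effect; 0% = full enzyme activity and -100% = no enzyme basal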
aGal spleen mod – qHTS Assay for Inhibitors and Activators of Human alpha-Galactosidase From Spleen Homogenate; human spleen homogenate, 4MU-alpha-Gal fluorescence, 40 min; 240,000 compounds, 0.008% hits; Alpha-galactosidase A (Homo sapiens), P06280; AID 2107, 2009; Potency, µM (top dose mostly 80 µM), without a hit: at the highest dose activity change, negative = inhibition, usual class: inhibitors;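 also: potency is read from the fitted curve at half-maximal effect; 0% = enzyme with vehicle and -100% = no enzyme basal signal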
Target sequence (P06280 32-429 limits assumed): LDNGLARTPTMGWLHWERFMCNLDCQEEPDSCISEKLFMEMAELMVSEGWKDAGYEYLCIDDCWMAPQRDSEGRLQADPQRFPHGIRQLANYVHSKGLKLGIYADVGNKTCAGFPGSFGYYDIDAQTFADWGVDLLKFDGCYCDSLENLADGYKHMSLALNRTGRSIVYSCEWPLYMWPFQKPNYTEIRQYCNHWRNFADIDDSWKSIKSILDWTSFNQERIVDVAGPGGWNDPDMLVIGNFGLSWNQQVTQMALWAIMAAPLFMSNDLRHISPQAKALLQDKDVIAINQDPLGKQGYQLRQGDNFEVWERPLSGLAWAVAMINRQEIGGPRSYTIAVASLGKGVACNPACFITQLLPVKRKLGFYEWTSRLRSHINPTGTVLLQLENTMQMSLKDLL
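Spleen homogenate 1 ug + cpd (titration) + 4-MU-alpha-D-galactopyranoside 1 mM; 37C 40 min; 50 mM citrate/phosphate pH 5.0, 0.01% Tween-20; stop pH 10; fluorescence 365/440; AC50 via Hill.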
GAA glycogen – qHTS Assay for Inhibitors and Activators of Human alpha-Glucosidase Cleavage of Glycogen; AID 2100, 2009; Lysosomal alpha-glucosidase (Homo sapiens), P10253; recombinant GAA, glycogen substrate, Amplex Red glucose oxidase fluorescence; 300,000 compounds, 0.38% hits; Potency, µM (highest dose often 76.4 µM), for the others: top-dose activity change, negative = inhibition, hits mostly inhibitors;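 also: potency is read from the fitted curve at half-maximal effect; 0% = full enzyme reaction and -100% = no-enzyme basal signal; the screen sought inhibitors and activators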
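qHTS, 1536-well; enzyme 4 nM final; cpd up to 77 uM; substrate bovine liver glycogen 30 ug; 50 mM citrate/phosphate pH 5.0, 0.01% Tween-20; 37 C, 40 min; Amplex Red detection 45 min RT; Hill fit → AC50.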
GLA inh pH 4.5 – qHTS Assay for Inhibitors of Human alpha-Galactosidase at pH 4.5. activity change, negative = inhibition, % at 105 µM. 230,000 tested, under 10 active. purified enzyme, 4-MU-alpha-Gal fluorescence, pH 4.5. AID 1467, 2008;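 also: 0% = full activity with enzyme and -100% = basal without enzyme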
GAA inhib – qHTS Assay for Inhibitors of Human alpha-Glucosidase as a Potential Chaperone Treatment of Pompe Disease; Lysosomal alpha-glucosidase (Homo sapiens), P10253; purified human GAA, 4-MU-alpha-glucoside fluorescence; Potency, µM (top dose mostly 76.9 µM), for inactives: top-dose activity change, negative = inhibition, hits mostly inhibitors; 200,000 compounds, 0.005% hits; AID 1466, 2008;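 also: potency is read from the fitted curve at half-maximal effect; plate controls were uninhibited enzyme wells for no effect and no-enzyme background for full effect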
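Activity normalized between no-enzyme (basal) and enzyme-only wells. Conditions: 4 nM human enzyme, 400 uM fluorogenic substrate, citrate/phosphate pH 5.0 with Tween-20, 20 min room temperature, compounds up to 77 uM.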
Active calls of the source: *; ? = inconclusive; . = no result shown; [ ] = dose if it differs, or a comment. Most compounds without a hit are left out; they make up all but 0.41% or so of the library. Calls follow the shape of the dose curve; as a rule, active = well fitted curve in the direction sought with a large enough effect; inconclusive = small, poorly fitted or top-dose-only effect, or another doubt; inactive = no such curve, though single readings can be large; an effect the other way counts as inactive or inconclusive.

SMILES	aGlu spleen mod	N370S GC mod	aGal spleen mod	GAA glycogen	GLA inh pH 4.5	GAA inhib
CC1(C)Cc2c(sc3ncn4c(=S)[nH]nc4c23)CO1	5.6%	0.7%	4.8%	28.2µM*	1.9	-9.1%
CC(=O)c1cc2cc(O)ccc2o1	?	?	?	-0.9%	?	?
Cc1[nH]c2ccccc2c1C(O)CN1CCN(c2cccc(C(F)(F)F)c2)CC1 (configuration not stated)	-5.9%	?	28.2µM*	-17.5%	?	?
O=C(Nc1ccccc1)N(Cc1cccs1)c1ccc(F)cc1	.	.	.	14.7%[76.3 µM]	.	.
CCN(c1ccccc1C)S(=O)(=O)c1nnc(NC(=O)c2ccccc2C)s1	.	.	.	-13.7%[76.3 µM]	.	.
Cc1oc2cc(O)cc(C)c2c(=O)c1-c1cnn(-c2ccccc2)c1	-6.5%	11.4%	0.3%	-6.1%	5.6	-0.3%
O=C(Oc1cccc2c(O)cccc12)c1ccccc1	-2.3%	1.4%	-2.2%	28.2µM*	-5.5	-10.7%
Cc1cc(=O)n2nc(N(C)CC(=O)NCc3ccc(Cl)cc3)sc2n1	.	.	.	11.5%[76.3 µM]	.	.
N#CC1=C(SCC(=O)NC2CC2)NC(=O)C(C#N)C12CCCCC2 (configuration not stated)	-5.9%	-1.7%	-13.4%	25.1µM*	11.0	-0.4%
Cc1ccc(C(=O)NNc2cc(N3CCCC3)nc(N3CCCC3)n2)cc1	-0.1%	-1.4%	10.9%	28.2µM*	6.4	5.5%
C/C(=C\C(=O)c1ccccc1)Nc1ccc(O)cc1	-4.6%	-12.7%	0.1%	39.8µM*	-0.5	-7.2%
CC12CCC(C(=O)NNc3ccccc3)(OC1=O)C2(C)C (configuration not stated)	-4.0%	-14.8%	-0.3%	28.2µM*	-1.0	5.3%
CCOC(=O)CNc1c(-c2ccc(OC)cc2)nc2ccc(Cl)cn12	-1.9%	?	1.4%	?	-1.5	1.5%
O=c1[nH]c(CN2CCN(CCO)CC2)nc2ccccc12	-12.5%	2.0%	-7.5%	2.8%	6.4	-4.5%
O=c1cc(-c2ccccc2)oc2c(O)c(O)ccc12	16.1%	-11.9%	22.0%	.	-11.0	.
COc1ccc(N2CCN(Cc3nc(N)nc(Nc4ccccc4OC)n3)CC2)cc1	11.4%	-8.5%	3.8%	39.8µM*	-6.6	-5.1%
COc1ccc(C(CNC(=O)c2ccc(NS(=O)(=O)c3ccc(F)c(C)c3)cc2)N2CCOCC2)cc1 (configuration not stated)	.	14.1µM*	.	.	.	.
Cc1cccc(C=Nc2ccc3c4c(cccc24)CC3)c1O	3.4%	-10.6%	16.9%	14.1µM*	-6.6	7.1%
Cc1oc2c(O)c(O)ccc2c(=O)c1-c1ccccc1	8.2%	-12.1%	12.5%	8.84µM*	3.7	5.9%[15.4 µM]
CC(=O)c1cc2c(O)c(O)ccc2o1	-6.5%	-6.9%	2.1%	31.4µM*	1.6	-0.4%
CCCCn1c(=O)c2[nH]c(C34CC5CC(CC3C5)C4)nc2n(CCCO)c1=O	3.4%	3.8%	0.1%	.	-3.8	.
O=C(O)/C=C/c1ccc(O)c(O)c1	?	-20.2%	?	7.94µM*	0.5	-8.9%[15.4 µM]
COc1ccccc1CNC(=O)Nc1cccs1	0.2%	26.4%	1.0%	28µM*	-12.0	-3.0%
Nc1cc(-c2ccccc2)ccc1O	-1.8%	-7.2%	1.1%	10µM*	1.1	-5.6%
COc1ccc(S(=O)(=O)c2c(C)c(NS(=O)(=O)c3ccccc3)cc(C)c2O)cc1	-4.1%	10.8%	-1.2%	?	-0.8	-1.9%
SMILES	aGlu spleen mod	N370S GC mod	aGal spleen mod	GAA glycogen	GLA inh pH 4.5	GAA inhib
O=C(NCC1CCCO1)NC1(C(F)(F)F)Oc2ccccc2O1 (configuration not stated)	-2.0%	12.0%	2.4%	-18.7%	7.6	-1.5%
C(=N\N1CCN(C2c3ccccc3-c3ccccc32)CC1)/c1cccnc1	-8.5%	.	-7.1%	-19.8%	-2.4	-5.5%
COc1ccc(C2NC3=C(CCCC3)C(C#N)(C#N)C2(C#N)C#N)cc1 (configuration not stated)	-6.8%	-9.7%	-0.8%	-27.0%	-5.3	-10.6%
Cc1nc(C(=O)N2CCc3c([nH]c4ccccc34)C2c2ccccn2)cs1 (configuration not stated)	-7.9%	?	-4.4%	15.8µM*	1.8	?
Cc1cccc(C)c1NC(=O)CCCn1c(=O)c2cccn2c2ccccc21	.	.	.	11.2%[76.3 µM]	.	.
COc1ccc(NC(=O)c2cccnc2)cc1	.	-4.9%	.	14.8%[76.3 µM]	.	.
C/C=C(\C=C\[C@@H](C)C/C=C/CC/C=C/C=C\C[C@@H](OC)/C(C)=C\C=C(C)C)CC(=O)O	1.9%	-4.6%	-11.9%	.	.	.
CC1(C(=O)O)Sc2[nH]c(=O)sc2C2c3ccccc3OC(=O)C21 (configuration not stated)	5.5%	-7.7%	6.4%	25.1µM*	1.9	0.9%
CC(C)c1ccc(CNc2ccc(N3CCOCC3)cc2)cc1	-14.6%	-11.1%	-12.6%	28µM*	-19.6	-5.9%
COc1ccc(S(=O)(=O)NNC(=O)c2cc3cc4ccccc4nc3s2)cc1	0.1%	-20.9%	-12.1%	12.5µM*	-13.6	?
COc1ccc(C2=Nn3c(nnc3-c3ccccc3O)SC2)c(OC)c1	-2.9%	7.4%	-1.5%	.	.	.
CC(C)[C@H](N)C(=O)N[C@@H](CCC(N)=O)C(=O)NCC(=O)N[C@@H](CCC(=O)O)C(=O)N[C@@H](CCC(=O)O)C(=O)N[C@@H](CO)C(=O)N[C@@H](CC(N)=O)C(=O)N[C@@H](CC(=O)O)C(=O)N[C@@H](CCCCN)C(=O)O	7.3%	-13.7%	-0.7%	.	.	.
O=C(NCCOc1ccccc1)O[C@@H]1C(=O)c2cc(Br)ccc2O[C@H]1c1ccc2c(c1)OCO2	-3.6%	1.3%	-10.6%	.	0.5	.
Fc1ccc(Nc2c(-c3c[nH]c4ccccc34)nc3ccccn23)cc1	.	.	.	14.1µM*	.	.
CCCCC/C=C\C/C=C\CCCCCCCCCC(=O)NC(C)C(=O)O (configuration not stated)	8.5%	2.2%	-2.4%	.	-13.0	.
COC(=O)c1c(NC(=O)CCCOc2ccc(C(C)(C)C)cc2)sc2c1C(C(=O)OC)CC2 (configuration not stated)	.	.	.	-11.0%[76.3 µM]	.	.
Cc1ccc(CNC(=O)Nc2cccs2)cc1	-6.6%	10.3%	5.8%	28.2µM*	-2.8	-5.6%
Cc1ccc(NS(=O)(=O)c2cc([N+](=O)[O-])ccc2NNC(=S)Nc2cc(C)ccc2C)c(C)c1	-6.3%	?	-4.4%	7.3%	-11.1	-10.9%
N#Cc1cc(-c2ccccc2)oc1/N=C/c1ccccc1O	-6.5%	4.4%	1.5%	?	3.3	-6.3%
Cc1cc(C)cc(N(CC(=O)Nc2cccc(C)c2C)S(=O)(=O)c2c(C)[nH]c(=O)[nH]c2=O)c1	.	2.51µM*	.	11.8%[76.3 µM]	.	.
